Measurements: PubChem BioAssay (NCATS)
“And” between values parts separate entries of the source, which are not always exact repeats. Equal values may be shown once. Results filed as inconclusive are left out. The source made the active and inactive calls. Unless noted, calls follow the shape of the full dose curve.

Key:
[1] = biological target: ATP-dependent 6-phosphofructokinase (Trypanosoma brucei brucei) (UniProt O15648); assay: qHTS Assay to Find Inhibitors of T. brucei phosphofructokinase: hit validation (AID 492961; active = well fitted curve in the direction sought with a large enough effect; an effect the other way counts as inactive or inconclusive;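 also: luminescence reports ADP formed as PFK phosphorylates fructose-6-phosphate with ATP; % is scaled to controls: 0 for no effect and ±100 for the full control effect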); conditions: T. brucei PFK, ADP-Glo luminescence; series mostly up to 51.4 µM
Procedure, shortened: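 Inhibition of parasite PFK is measured as reduced ADP formation, quantified via luciferase after ATP depletion. Assay used 0.1 mM ATP, 0.5 mM F6P, 1.25 nM enzyme, 45 min incubation.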

[2] = biological target: Bile acid receptor (Homo sapiens) (UniProt Q96RI1); assay: qHTS assay for small molecule antagonists of farnesoid X receptor signaling (AID 588526); conditions: HEK293T FXR-UAS-bla, beta-lactamase ratio, antagonist mode; series mostly up to 76.7 µM; also: % is scaled to controls: 0 for no effect and ±100 for the full control effect
Procedure, shortened: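 Antagonist mode: titrated compounds tested against chenodeoxycholic acid stimulation (normalized to 50 uM CDCA and DMSO) in GeneBLAzer HEK293T cells for 16 h. Beta-lactamase read by CCF4 fluorescence; IC50 from Hill fits.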

[3] = biological target: Bile acid receptor (Homo sapiens) (UniProt Q96RI1); assay: qHTS assay for small molecule agonists of farnesoid X receptor signaling (AID 588527); conditions: HEK293T FXR-UAS-bla, beta-lactamase ratio, 16 h; stronger effect = higher value;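 also: 0% = vehicle basal and 100% = reference agonist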
Procedure, shortened: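 Agonist-mode beta-lactamase reporter in GeneBLAzer FXR-UAS-bla HEK293T cells, titration up to 92 uM, 16 h exposure at 37 C, CCF4 fluorescence. Response scaled to DMSO (0%) and 100 uM chenodeoxycholic acid (100%), then Hill-fitted for EC50 and efficacy.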

[4] = biological target: Glucocorticoid receptor (Homo sapiens) (UniProt P04150); assay: qHTS assay for small molecule agonists of glucocorticoid receptor signaling (AID 588532; active = well fitted curve in the direction sought with a large enough effect in the signal ratio, with a control signal flat; the % refers to the signal ratio;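 also: 100% = dexamethasone at 0.1 µM and 0% = DMSO only wells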); conditions: HeLa MMTV-bla, beta-lactamase ratio, agonist, 18 h; stronger effect = higher value; percent of dexamethasone control, DMSO zero
Procedure, shortened: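 HeLa GRE-bla reporter cells; 18 h compound exposure at 37 C; 2 h CCF4 loading at room temperature; fluorescence at 460 and 530 nm; EC50 by Hill equation.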

[5] = biological target: Glucocorticoid receptor (Homo sapiens) (UniProt P04150); assay: qHTS assay for small molecule antagonists of glucocorticoid receptor signaling (AID 588533; active = well fitted inhibition curve with a large enough effect in the signal ratio, with a control signal flat, not every such curve was filed as active; the % refers to the signal ratio;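 also: cells stimulated with 2 nM dexamethasone as agonist; % is scaled to controls: 0 for no effect and ±100 for the full control effect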); conditions: HeLa MMTV-bla, GRE beta-lactamase ratio, antagonist mode, 18 h; series mostly up to 76.8 µM
Procedure, shortened: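 Antagonist-mode qHTS: compound titrations added to GRE-bla HeLa cells, then dexamethasone 2 nM final; 18 h, 37 C. CCF4 FRET fluorescence normalized to dexamethasone and DMSO; IC50 from Hill fit.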

[6] = biological target: Peroxisome proliferator-activated receptor gamma (Homo sapiens) (UniProt P37231); assay: qHTS assay for small molecule agonists of peroxisome proliferator-activated receptor gamma signaling (AID 588536; active = well fitted curve in the direction sought with a large enough effect in the signal ratio, with a control signal flat, not every such curve was filed as active; the % refers to the signal ratio;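 also: 0% = DMSO basal wells and 100% = rosiglitazone at 2 µM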); conditions: HEK293 PPARg-UAS-bla, beta-lactamase ratio, 16 h, percent of rosiglitazone response, DMSO as zero; series mostly up to 76.7 µM
Procedure, shortened: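 This is an agonist-mode beta-lactamase reporter assay in HEK293 PPAR-gamma-UAS-bla cells with 1% charcoal/dextran FBS. Compound titrations ran 16 h at 37 C before CCF4 detection. EC50 and efficacy are Hill fits scaled to 2 uM rosiglitazone (100%) and DMSO basal.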

[7] = qHTS assay for environmental chemicals that activate the Aryl hydrocarbon Receptor (AhR) signaling pathway (AID 651777; active = well fitted curve in the direction sought with a large enough effect; an effect the other way counts as inactive or inconclusive; also: % of control where 0% means no effect; nearly all actives have a fitted effect of over 15% in size); conditions: 1A2-DRE human hepatoma cells, luciferase, 24 h; activation: stronger effect = higher value
Procedure, shortened: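 Quantitative HTS in stably transfected human liver-derived cells whose luciferase gene sits downstream of the CYP1A2 promoter and dioxin response element. After 24 hr exposure at 37 C, One-Glo luminescence was measured.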

[8] = qHTS assay for small molecule activators of the nuclear factor-kappa B (NF-kB) signaling pathway (AID 651749; active = well fitted activation curve with a large enough effect in the signal ratio; the % refers to the signal ratio; also: % of control where 0% means no effect); conditions: NF-kB-bla ME-180 cells, beta-lactamase FRET ratio, 16 h; activation: stronger effect = higher value
Procedure, shortened: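 In this qHTS format, compounds acting as activators increase NF-kB-driven beta-lactamase in ME-180 cells, measured as disrupted FRET after 16 hr exposure at 37C and 5% CO2.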

[9] = qHTS assay for small molecule activators of the human pregnane X receptor (PXR) signaling pathway (AID 720659; call rule not given here; also: 0% is about no effect); conditions: DPX-2 HepG2 CYP3A4-luciferase, 24 h; series mostly up to 92.3 µM
[10] = biological target: Estrogen receptor (Homo sapiens) (UniProt P03372); assay: qHTS assay for small molecule agonists of estrogen receptor alpha signaling (AID 588514); conditions: ER-alpha-UAS-bla HEK293, beta-lactamase ratio, 18 h; series mostly up to 76.8 µM;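 also: 0% = vehicle only and 100% = reference agonist; nearly all actives have a fitted effect of over 70% in size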
Procedure, shortened: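 Efficacy is expressed against 20 nM 17-beta-estradiol (100%) and DMSO basal (0%); EC50 from Hill equation. Assay: beta-lactamase reporter in ER-alpha-UAS-bla HEK 293 cells, 18 h compound incubation, CCF4 detection.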

Chain of Bile acid receptor (Homo sapiens) (Q96RI1 whole entry, looked up): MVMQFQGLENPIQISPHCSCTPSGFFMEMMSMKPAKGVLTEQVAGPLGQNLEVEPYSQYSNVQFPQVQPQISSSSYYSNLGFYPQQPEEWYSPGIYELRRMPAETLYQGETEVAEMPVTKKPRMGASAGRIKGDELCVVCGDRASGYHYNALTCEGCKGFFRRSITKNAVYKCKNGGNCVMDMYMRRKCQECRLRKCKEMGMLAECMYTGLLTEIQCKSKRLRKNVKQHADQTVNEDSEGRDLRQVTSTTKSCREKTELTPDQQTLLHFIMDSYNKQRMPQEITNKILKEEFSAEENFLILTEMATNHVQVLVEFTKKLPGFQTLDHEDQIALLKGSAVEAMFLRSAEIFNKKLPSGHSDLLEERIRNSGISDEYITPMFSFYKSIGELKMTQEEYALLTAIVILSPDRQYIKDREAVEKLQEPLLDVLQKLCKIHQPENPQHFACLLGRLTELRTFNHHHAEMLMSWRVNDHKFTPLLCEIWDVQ
Chain of Peroxisome proliferator-activated receptor gamma (Homo sapiens) (P37231 whole entry, looked up): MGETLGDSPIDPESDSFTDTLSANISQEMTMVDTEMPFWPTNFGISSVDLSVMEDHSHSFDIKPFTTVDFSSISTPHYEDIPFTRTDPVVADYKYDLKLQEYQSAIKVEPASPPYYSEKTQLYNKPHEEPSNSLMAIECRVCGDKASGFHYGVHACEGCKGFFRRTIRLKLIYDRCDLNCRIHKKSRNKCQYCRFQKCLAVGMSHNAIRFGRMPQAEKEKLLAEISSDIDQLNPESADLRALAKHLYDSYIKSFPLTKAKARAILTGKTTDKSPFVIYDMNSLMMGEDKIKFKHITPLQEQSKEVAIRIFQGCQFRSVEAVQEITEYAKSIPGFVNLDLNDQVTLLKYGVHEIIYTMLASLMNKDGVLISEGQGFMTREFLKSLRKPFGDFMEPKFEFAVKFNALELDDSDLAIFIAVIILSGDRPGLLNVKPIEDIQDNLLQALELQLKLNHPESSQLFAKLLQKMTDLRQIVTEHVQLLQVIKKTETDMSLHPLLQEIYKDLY
Chain of Glucocorticoid receptor (Homo sapiens) (P04150 whole entry, looked up): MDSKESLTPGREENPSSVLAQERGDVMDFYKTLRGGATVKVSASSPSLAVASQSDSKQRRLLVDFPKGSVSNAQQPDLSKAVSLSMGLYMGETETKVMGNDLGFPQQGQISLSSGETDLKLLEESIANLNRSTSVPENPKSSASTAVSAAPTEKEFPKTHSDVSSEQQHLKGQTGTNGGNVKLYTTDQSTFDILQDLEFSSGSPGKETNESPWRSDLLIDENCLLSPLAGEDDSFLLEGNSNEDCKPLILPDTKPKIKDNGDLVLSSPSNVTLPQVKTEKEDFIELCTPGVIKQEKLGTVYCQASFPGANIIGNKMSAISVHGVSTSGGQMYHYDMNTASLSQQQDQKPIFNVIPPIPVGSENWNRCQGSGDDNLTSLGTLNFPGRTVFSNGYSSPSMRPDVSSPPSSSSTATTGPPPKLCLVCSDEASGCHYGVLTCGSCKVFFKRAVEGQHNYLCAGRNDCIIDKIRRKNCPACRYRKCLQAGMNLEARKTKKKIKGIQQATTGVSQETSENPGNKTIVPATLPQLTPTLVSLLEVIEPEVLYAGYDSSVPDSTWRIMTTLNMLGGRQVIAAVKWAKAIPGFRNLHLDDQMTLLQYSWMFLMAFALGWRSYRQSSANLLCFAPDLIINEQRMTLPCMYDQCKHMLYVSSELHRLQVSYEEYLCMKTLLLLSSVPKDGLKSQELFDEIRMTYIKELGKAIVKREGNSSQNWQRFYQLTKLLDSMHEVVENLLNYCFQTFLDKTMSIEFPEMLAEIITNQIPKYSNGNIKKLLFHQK
Chain of Estrogen receptor (Homo sapiens) (P03372 whole entry, looked up): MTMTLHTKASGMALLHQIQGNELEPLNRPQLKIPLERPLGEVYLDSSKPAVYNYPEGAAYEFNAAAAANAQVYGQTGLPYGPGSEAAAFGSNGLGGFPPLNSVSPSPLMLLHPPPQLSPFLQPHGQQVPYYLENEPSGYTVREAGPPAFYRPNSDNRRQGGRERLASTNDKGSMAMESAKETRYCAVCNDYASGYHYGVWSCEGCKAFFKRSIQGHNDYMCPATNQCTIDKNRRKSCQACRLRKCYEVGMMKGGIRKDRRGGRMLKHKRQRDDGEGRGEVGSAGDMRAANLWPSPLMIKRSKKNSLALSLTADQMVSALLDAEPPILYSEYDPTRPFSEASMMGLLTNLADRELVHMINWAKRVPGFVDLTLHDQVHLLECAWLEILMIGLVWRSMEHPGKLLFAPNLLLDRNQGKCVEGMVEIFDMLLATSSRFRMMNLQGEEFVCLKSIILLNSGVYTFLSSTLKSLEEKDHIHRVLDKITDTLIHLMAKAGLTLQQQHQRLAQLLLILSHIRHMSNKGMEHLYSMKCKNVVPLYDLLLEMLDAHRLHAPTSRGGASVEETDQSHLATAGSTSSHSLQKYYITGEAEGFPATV
Chain of ATP-dependent 6-phosphofructokinase (Trypanosoma brucei brucei) (O15648 whole entry, looked up): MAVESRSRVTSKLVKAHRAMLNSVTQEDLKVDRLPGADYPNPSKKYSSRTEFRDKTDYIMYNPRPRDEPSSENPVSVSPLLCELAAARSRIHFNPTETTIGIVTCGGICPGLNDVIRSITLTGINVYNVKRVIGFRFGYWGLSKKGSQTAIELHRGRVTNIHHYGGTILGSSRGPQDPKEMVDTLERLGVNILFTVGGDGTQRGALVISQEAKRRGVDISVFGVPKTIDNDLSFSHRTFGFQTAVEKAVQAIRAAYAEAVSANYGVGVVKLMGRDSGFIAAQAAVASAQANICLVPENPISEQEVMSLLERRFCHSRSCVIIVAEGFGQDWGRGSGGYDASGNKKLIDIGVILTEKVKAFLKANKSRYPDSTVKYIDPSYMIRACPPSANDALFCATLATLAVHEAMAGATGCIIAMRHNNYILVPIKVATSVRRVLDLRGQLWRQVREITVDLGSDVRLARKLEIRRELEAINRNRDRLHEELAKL

CNC(C)[C@@H](O)c1ccccc1 (stereo not given in full)
inactive: Potency [1]

CNC(=O)Oc1cccc2c1OC(C)(C)O2
inactive: outcome [2] | activation [3] -0.605% | activation [4] -2.85% | Potency [5] | outcome [6] | activation [7] 1.33%

CCCCSP(=O)(SCCCC)SCCCC
inactive: outcome [2] | activation [4] -15% | Potency [5] | outcome [6]

O=C(O)COc1cc(Cl)c(Cl)cc1Cl
inactive: outcome [2] | activation [3] -6.14% | activation [4] -6.14% | Potency [5] | activation [7] 0.686%

CC(C)OC(=O)Nc1cccc(Cl)c1
inactive: outcome [2] | activation [3] 2.06% | activation [8] 0.165%

CCC(=O)Nc1ccc(Cl)c(Cl)c1
inactive: outcome [6] | activation [7] 4.76% | outcome [9]

CC(C)N1C(=O)c2ccccc2NS1(=O)=O
inactive: activation [4] 4.24% | Potency [5] | outcome [6] | activation [8] -0.185% | outcome [9]

CCc1cccc(C)c1N(C(=O)CCl)C(C)COC (stereo not given)
inactive: activation [8] -1.58% | activation [7] -0.315%

COP(N)(=O)SC (stereo not given)
inactive: outcome [2] | activation [3] 2.48% | activation [4] -1.71% and 14.7% | Potency [5] | outcome [6] | activation [8] 0.304% and 1.6% | outcome [9]

COc1nc(NC(C)C)nc(NC(C)C)n1
inactive: outcome [2] | activation [3] 0.515% | Potency [5] | activation [8] -2.09% | outcome [9]

CC(C)Nc1nc(Cl)nc(NC(C)C)n1
inactive: Potency [10] | activation [7] 0.683%

CC(C)(C)C(=O)C(Oc1ccc(Cl)cc1)n1cncn1 (stereo not given)
inactive: activation [4] -3.08% and -1.34% | outcome [6]
